Calls of active or inactive are those of the source.
Key:
[1] = optical density shifts of acrAB sulA E. coli – strain DRC41, OD650, 48 h, E. coli filamentation inducer project, primary screen (AID 1152); conditions: higher = more signal, called active from +8 up or from −8 down;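 note: E. coli MC1000 strain DRC41 lacking acrAB efflux pump and sulA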
[2] = probe aLefty1 binding on compound microarray – biochemical, small-molecule microarray, 635/667 nm fluorescence, primary screen (AID 1153); conditions: higher = more signal;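 note: score merges spot fluorescence with signal-to-noise ratio from the scanned slide images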
[3] = plasmodial surface anion channel blockers, osmotic lysis – cell-based, P. falciparum Indochina, OD700, 1 h, primary screen (AID 1154); conditions: P. falciparum Indochina infected RBC osmotic lysis, higher = more signal, called active from +8 up or from −8 down
[4] = plasmodial surface anion channel blockers, osmotic lysis – cell-based, P. falciparum Indochina, OD700, 2 h, primary screen (AID 1155);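 note: lysis reports solute entry through the parasite surface anion channel PSAC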; conditions: P. falciparum Indochina infected erythrocytes, higher = more signal, called active from +8 up or from −8 down
[5] = changes in parasitized red cell lysis, either direction – P. falciparum Indochina, OD700, 3 h, PSAC antagonist project, primary screen (AID 1156); conditions: P. falciparum-infected erythrocytes, osmotic lysis, higher = more signal, called active from +8 up or from −8 down
[6] = plasmodial surface anion channel blockers, osmotic lysis – cell-based, P. falciparum Indochina, OD700, 18 h, primary screen (AID 1157); conditions: P. falciparum Indochina infected erythrocytes, osmotic lysis OD700, 18 h; higher = more signal, called active from +8 up or from −8 down
[7] = S6 kinase pathway phospho-S6 level changes – cell-based, A549, cytoblot, luminescence, serum-stimulated, primary screen (AID 1158); conditions: 5 h, higher = more signal;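 note: serum-stimulated A549 lung adenocarcinoma cells; signal is phosphorylated S6 detected by cytoblot immunostaining with HRP secondary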
[8] = biological target: NADPH oxidase 2 (Homo sapiens) (UniProt P04839); test: compounds shifting NOX2 Amplex Red fluorescence – cell-based, HEK293-NOX2, PMA-stimulated, NOX inhibitor project, primary screen (AID 1159); conditions: 45 min, higher = more signal, called active from +8 up or from −8 down; note: test concentration not given here
Sequence of NADPH oxidase 2 (Homo sapiens) (P04839 whole entry, looked up): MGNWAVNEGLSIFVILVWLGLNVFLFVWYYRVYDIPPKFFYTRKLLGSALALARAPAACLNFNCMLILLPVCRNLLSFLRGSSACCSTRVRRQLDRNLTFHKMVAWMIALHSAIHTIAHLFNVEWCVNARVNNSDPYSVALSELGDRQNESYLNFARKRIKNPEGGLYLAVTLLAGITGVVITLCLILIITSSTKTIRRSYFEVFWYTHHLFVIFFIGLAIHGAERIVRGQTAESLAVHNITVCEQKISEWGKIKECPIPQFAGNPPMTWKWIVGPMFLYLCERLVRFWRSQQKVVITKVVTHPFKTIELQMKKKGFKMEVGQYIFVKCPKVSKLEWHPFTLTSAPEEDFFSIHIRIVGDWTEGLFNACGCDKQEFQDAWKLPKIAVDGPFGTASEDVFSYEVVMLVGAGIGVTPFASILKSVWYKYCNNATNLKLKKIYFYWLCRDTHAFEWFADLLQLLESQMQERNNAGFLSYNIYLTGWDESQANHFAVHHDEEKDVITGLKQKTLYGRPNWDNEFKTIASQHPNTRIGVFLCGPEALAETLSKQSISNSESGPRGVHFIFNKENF

[9] = biological target: NADPH oxidase 4 (Homo sapiens) (UniProt Q9NPH5); test: compounds shifting NOX4 Amplex Red fluorescence – cell-based, HEK293-NOX4, tetracycline-induced, NOX inhibitor project, primary screen (AID 1160); conditions: HEK293-NOX4, Amplex Red H2O2 fluorescence, 45 min; higher = more signal, called active from +8 up or from −8 down
Sequence of NADPH oxidase 4 (Homo sapiens) (Q9NPH5 whole entry, looked up): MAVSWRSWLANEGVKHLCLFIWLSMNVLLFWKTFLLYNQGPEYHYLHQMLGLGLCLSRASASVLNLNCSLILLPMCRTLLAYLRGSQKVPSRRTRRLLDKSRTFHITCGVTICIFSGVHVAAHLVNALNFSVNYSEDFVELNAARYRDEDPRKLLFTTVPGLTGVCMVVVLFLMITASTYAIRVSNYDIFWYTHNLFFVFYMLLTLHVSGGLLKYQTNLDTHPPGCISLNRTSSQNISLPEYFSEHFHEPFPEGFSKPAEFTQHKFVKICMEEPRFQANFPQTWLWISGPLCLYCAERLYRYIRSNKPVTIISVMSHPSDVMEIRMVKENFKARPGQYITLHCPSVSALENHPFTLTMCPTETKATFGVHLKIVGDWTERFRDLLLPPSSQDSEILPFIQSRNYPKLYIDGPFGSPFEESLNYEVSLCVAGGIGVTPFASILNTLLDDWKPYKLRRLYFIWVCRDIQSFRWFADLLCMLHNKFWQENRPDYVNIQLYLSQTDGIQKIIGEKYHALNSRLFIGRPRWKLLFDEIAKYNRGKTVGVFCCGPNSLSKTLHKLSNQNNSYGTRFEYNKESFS

[10] = biological target: NADPH oxidase 5 (Homo sapiens) (UniProt Q96PH1); test: compounds shifting NOX5 Amplex Red fluorescence – cell-based, HEK293-NOX5, NOX inhibitor project, primary screen (AID 1161); conditions: HEK293-NOX5, ionomycin, 45 min, higher = more signal
Sequence of NADPH oxidase 5 (Homo sapiens) (Q96PH1 whole entry, looked up): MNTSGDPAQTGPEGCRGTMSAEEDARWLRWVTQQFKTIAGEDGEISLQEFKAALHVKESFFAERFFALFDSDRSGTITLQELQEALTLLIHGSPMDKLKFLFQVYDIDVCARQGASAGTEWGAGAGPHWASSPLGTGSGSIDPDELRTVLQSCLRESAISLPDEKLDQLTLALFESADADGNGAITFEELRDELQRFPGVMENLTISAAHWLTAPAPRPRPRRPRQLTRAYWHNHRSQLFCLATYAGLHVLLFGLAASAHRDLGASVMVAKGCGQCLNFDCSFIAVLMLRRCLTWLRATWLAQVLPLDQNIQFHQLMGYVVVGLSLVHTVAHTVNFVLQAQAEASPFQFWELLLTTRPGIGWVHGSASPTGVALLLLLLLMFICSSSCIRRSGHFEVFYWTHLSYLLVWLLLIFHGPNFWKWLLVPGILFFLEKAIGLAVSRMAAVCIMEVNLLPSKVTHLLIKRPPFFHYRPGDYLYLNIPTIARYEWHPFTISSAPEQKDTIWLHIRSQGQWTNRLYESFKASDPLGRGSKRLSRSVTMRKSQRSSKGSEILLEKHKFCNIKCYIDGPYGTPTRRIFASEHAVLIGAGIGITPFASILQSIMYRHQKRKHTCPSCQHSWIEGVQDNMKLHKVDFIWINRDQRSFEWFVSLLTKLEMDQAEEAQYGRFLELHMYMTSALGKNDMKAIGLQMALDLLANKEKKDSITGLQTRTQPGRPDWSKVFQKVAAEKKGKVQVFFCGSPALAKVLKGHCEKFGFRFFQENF

SMILES | z-score [1] | composite z-score [2] | z-score [3] | z-score [4] | z-score [5] | z-score [6] | z-score [7] | z-score [8] | z-score [9] | z-score [10]
O=C1OCCC/C=C\[C@H]2OC34C=CCN(CCN5CCOCC5)C(=O)[C@H]3N(CCO)C(=O)[C@@H]4C12 (stereo not given in full) | 0.216 (inactive) | -0.231 | 0.588 (inactive) | 0.921 (inactive) | 0.723 (inactive) | 0.382 (inactive) | -0.364 | 0.61 (inactive) | -0.342 (inactive) | 0.494
[N-]=[N+]=NCc1ccccc1[C@H]1OC(c2ccc(OCCCO)cc2)=N[C@@]1(Cc1ccccc1)C(=O)O | -1.02 (inactive) | -0.166 | 17.6 (active) | 1.59 (inactive) | -0.907 (inactive) | 0.246 (inactive) | -0.239 | 0.861 (inactive) | 1.27 (inactive) | 1.65
CN1C(=O)C2C=CC(C(O)c3ccccc3)N(NC(=O)OC(C)(C)C)C2C1=O (stereo not given) | -1.18 (inactive) | 0.199 | -0.0278 (inactive) | 0.519 (inactive) | 0.303 (inactive) | 1.25 (inactive) | -1.04 | -1.08 (inactive) | -0.302 (inactive) | -1.87
CC[C@@H]1C=C(C(=O)O)[C@H](c2ccc(C(C)C)cc2)N1S(=O)(=O)c1ccc(C)cc1 | -0.646 (inactive) | 1.36 | 0.998 (inactive) | 0.845 (inactive) | 0.105 (inactive) | 0.709 (inactive) | -0.334 | 0.685 (inactive) | -0.418 (inactive) | -0.0711
Cc1c(NC(=O)/C(C#N)=C/C=C/c2ccccc2)c(=O)n(-c2ccccc2)n1C | 0.813 (inactive) | -0.213 | 1.96 (inactive) | 0.379 (inactive) | 0.0643 (inactive) | 0.205 (inactive) | -0.25 | -0.328 (inactive) | 0.0418 (inactive) | 0.649
COc1ccc([Si](C)(C)[C@@H]2[C@@H](CCO)O[C@]3(C(=O)N(Cc4ccccc4)c4ccc(N(C=O)c5ccccc5)cc43)[C@H]2C)cc1 | 0.601 (inactive) | 0.0355 | 2.8 (inactive) | 2.37 (inactive) | 1.09 (inactive) | 1.87 (inactive) | 0.418 | 0.337 (inactive) | 1.06 (inactive) | 2.49
NC(=O)NCC#Cc1ccc2c(c1)[C@]1(C(=O)N2)[C@H](C(=O)NC[C@H](O)c2ccccc2)[C@H]2C(=O)O[C@H](c3ccccc3)[C@H](c3ccccc3)N2[C@@H]1c1ccccc1OCCO | 2.23 (inactive) | 0.157 | 1.15 (inactive) | -0.658 (inactive) | 0.0336 (inactive) | -2.16 (inactive) | 1.5 | 0.121 (inactive) | -1.95 (inactive) | -1.81
O=C1O[C@H](c2ccccc2)[C@H](c2ccccc2)N2[C@H]1[C@@H](C(=O)Nc1nc3ccccc3s1)[C@]1(C(=O)Nc3ccc(C#CC4=CCCCC4)cc31)[C@H]2c1ccc(OCCO)cc1 | -0.199 (inactive) | 0.46 | 2.54 (inactive) | 1.62 (inactive) | 1.44 (inactive) | 1.2 (inactive) | -0.686 | 1.92 (inactive) | 0.266 (inactive) | 0.0146
O=C1C2C=CC(C(O)c3ccccn3)N(Nc3ccccc3F)C2C(=O)N1c1ccccc1 (stereo not given) | -0.882 (inactive) | -0.133 | 0.671 (inactive) | 0.571 (inactive) | 0.42 (inactive) | 1.19 (inactive) | -0.725 | -1.63 (inactive) | -3.57 (inactive) | -1.54
C=C(COC)C(=O)CC[C@H](OC(=O)c1cccnc1)c1ccccc1OCCO | 0.0928 (inactive) | 0.473 | 8.77 (active) | 0.805 (inactive) | 0.0448 (inactive) | 0.307 (inactive) | -0.283 | -2.86 (inactive) | 0.0432 (inactive) | -1.26
CCCNC(=O)[C@@]1(C)c2ccccc2C(=O)N(Cc2ccc(OC(F)(F)F)cc2)[C@H]1c1ccc(CO)cc1 | 0.707 (inactive) | 0.15 | 7.17 (inactive) | 0.699 (inactive) | 2.41 (inactive) | 0.208 (inactive) | 0.0696 | -1.07 (inactive) | 0.332 (inactive) | 0.423
[N-]=[N+]=NCc1ccccc1C[C@]1(C(=O)NCC(O)CO)COC(c2ccc(OCCCO)cc2)=N1 (stereo not given in full) | 0.896 (inactive) | 0.746 | 24.8 (active) | 10.2 (active) | 3.96 (inactive) | 0.91 (inactive) | -0.0894 | -2.99 (inactive) | -0.28 (inactive) | -2.11
C[C@H]1C2[C@H](Cc3ccccc3)NC(=O)[C@]23C(=O)N[C@H](Cc2ccccc2)C(=O)N[C@H](Cc2ccccc2)C(=O)NC/C=C/CCC/C=C/C3[C@@H]2O[C@]12C (stereo not given in full) | 0.655 (inactive) | -0.19 | 1.75 (inactive) | 0.452 (inactive) | 0.601 (inactive) | 0.794 (inactive) | 0.282 | 0.563 (inactive) | -0.312 (inactive) | 0.875

— PubChem BioAssay
